SMILES strings stand for the structures. Active and inactive are the calls of the source. Rule for the calls: active = hit-call score of the fitted dose curve at least 0.9, where 1 is the maximum; inactive = score below 0.9.

Assay [1] can be described thus: CEETOX_H295R_TESTO_noMTC: CeeTox H295R High-throughput Steroidogenesis Assay for Testosterone (TESTO), maximum tolerated concentration (MTC) filtered results only (AID 2283924). The conditions noted are these: actives raise or lower the signal. A digest of the protocol:
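H295R cells prestimulated 48 h with 10 uM forskolin, then exposed 48 h to chemicals in 0.1% DMSO final. Testosterone in medium quantified by MTBE extraction and HPLC-MS/MS; bidirectional fit versus DMSO, concentrations […] filtered by MTT-based maximum tolerated concentration.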

Another assay concerns the target PGR (gene 5241) (UniProt P06401). As to the kind of experiment: TOX21_PR_LUC_Followup_Agonist: Tox21 HEK293 Progesterone Receptor (PR) Agonism Luciferase Follow-Up Assay (AID 2283937). A digest of the protocol: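 Agonist mode: reporter cells carrying PR-A and luciferase are treated 16 h with test compounds at 37C. Luciferase induction is measured by luminescence and fitted upward against DMSO.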

PGR (gene 5241), sequence (P06401 whole entry, looked up): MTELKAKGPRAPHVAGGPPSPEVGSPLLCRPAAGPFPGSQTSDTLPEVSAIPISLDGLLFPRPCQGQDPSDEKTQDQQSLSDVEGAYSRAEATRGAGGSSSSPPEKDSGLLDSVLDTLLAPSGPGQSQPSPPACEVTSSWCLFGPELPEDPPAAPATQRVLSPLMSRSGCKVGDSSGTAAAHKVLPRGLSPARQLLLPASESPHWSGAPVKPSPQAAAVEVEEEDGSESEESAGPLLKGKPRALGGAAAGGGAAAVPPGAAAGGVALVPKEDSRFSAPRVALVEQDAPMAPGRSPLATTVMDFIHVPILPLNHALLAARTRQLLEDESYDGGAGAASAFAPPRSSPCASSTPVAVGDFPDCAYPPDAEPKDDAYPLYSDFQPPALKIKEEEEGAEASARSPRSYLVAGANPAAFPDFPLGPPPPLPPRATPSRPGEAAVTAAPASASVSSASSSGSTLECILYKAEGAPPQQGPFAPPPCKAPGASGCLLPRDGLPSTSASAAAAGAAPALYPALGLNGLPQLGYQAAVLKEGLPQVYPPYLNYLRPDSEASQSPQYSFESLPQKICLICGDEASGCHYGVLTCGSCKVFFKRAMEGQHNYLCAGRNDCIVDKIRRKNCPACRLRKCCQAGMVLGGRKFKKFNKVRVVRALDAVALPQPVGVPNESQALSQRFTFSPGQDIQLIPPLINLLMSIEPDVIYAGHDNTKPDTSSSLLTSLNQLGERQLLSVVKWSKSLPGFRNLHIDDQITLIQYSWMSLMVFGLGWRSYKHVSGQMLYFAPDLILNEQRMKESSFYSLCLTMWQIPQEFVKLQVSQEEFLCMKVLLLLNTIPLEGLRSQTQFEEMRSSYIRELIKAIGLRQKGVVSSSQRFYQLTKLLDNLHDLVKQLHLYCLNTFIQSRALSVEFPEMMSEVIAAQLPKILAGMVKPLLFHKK

For the compound `CCOP(=S)(OCC)SCS(=O)(=O)CC`, the AC50 in assay [1] was 45.4 µM (active).

With `CO/N=C(/C(=O)OC)c1ccccc1COc1ccccc1C`, the outcome with PGR (gene 5241) was inactive.

Broadly, the AC50 is the midpoint of the concentration-response curve, whichever way the signal moves.

The values are drawn from PubChem BioAssay (EPA / NIEHS).
